The values below come from ChEMBL document CHEMBL1961873, “Compounds: GSK PKIS; Assays: Nanosyn kinase panel” (2012).

In general, inhibition refers to the change of the read-out against control, counted positive when it falls.

Test [1] has as its target Calcium/calmodulin-dependent protein kinase type II subunit alpha (Homo sapiens) (UniProt Q9UQM7). To be noted: at 1 µM.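 Note: reported value is a mean percent inhibition of CAMK2A.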
The target of test [2] is Calcium/calmodulin-dependent protein kinase type II subunit delta (Homo sapiens) (UniProt Q13557). The conditions noted are these: at 0.1 µM.
Test [3] shares this target. The conditions noted are these: at 1 µM.
The target of test [4] is T1, Calcium/calmodulin-dependent protein kinase type IV (Homo sapiens) (UniProt Q16566).
T1 sequence (whole entry): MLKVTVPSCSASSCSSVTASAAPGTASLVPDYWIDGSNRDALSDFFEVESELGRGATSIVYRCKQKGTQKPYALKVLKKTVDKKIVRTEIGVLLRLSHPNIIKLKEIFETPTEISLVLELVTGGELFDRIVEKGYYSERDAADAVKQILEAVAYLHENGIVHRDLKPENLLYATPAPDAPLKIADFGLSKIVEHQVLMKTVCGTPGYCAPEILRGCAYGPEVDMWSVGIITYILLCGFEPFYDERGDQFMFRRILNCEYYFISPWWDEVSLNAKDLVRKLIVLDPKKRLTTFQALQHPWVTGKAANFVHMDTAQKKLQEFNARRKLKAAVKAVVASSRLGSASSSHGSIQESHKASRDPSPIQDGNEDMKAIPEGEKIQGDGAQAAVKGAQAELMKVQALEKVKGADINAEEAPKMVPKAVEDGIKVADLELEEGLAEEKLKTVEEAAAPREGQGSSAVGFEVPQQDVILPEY
The conditions noted are these: at 0.1 µM.

Test [5] concerns the target T1, Calcium/calmodulin-dependent protein kinase type IV (Homo sapiens). To be noted: at 1 µM.
Test [6] addresses T2, Serine/threonine-protein kinase Chk1 (Homo sapiens) (UniProt O14757).
T2 sequence (whole entry): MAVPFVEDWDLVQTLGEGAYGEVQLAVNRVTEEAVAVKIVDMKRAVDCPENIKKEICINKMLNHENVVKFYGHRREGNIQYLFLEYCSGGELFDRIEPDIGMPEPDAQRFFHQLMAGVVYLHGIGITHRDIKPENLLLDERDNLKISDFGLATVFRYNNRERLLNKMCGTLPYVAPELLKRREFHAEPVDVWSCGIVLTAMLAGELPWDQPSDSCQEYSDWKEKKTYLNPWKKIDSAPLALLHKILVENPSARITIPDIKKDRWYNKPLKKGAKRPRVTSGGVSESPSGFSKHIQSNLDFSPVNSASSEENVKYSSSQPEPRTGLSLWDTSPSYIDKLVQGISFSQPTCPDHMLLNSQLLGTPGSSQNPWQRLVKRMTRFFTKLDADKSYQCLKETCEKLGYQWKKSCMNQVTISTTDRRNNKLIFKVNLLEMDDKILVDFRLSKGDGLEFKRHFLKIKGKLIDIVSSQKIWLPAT
To be noted: at 0.1 µM.

Test [7] has as its target T2, Serine/threonine-protein kinase Chk1 (Homo sapiens). To be noted: at 1 µM.
The target of test [8] is Serine/threonine-protein kinase Chk2 (Homo sapiens) (UniProt O96017). To be noted: at 0.1 µM.
The target is the same in test [9]. The conditions noted are these: at 1 µM.
In test [10] the target is Death-associated protein kinase 1 (Homo sapiens) (UniProt P53355). The conditions noted are these: at 0.1 µM.
For test [11] the target is unchanged. To be noted: at 1 µM.
The target of test [12] is T3, Serine/threonine-protein kinase DCLK2 (Homo sapiens) (UniProt Q8N568).
T3 sequence (whole entry): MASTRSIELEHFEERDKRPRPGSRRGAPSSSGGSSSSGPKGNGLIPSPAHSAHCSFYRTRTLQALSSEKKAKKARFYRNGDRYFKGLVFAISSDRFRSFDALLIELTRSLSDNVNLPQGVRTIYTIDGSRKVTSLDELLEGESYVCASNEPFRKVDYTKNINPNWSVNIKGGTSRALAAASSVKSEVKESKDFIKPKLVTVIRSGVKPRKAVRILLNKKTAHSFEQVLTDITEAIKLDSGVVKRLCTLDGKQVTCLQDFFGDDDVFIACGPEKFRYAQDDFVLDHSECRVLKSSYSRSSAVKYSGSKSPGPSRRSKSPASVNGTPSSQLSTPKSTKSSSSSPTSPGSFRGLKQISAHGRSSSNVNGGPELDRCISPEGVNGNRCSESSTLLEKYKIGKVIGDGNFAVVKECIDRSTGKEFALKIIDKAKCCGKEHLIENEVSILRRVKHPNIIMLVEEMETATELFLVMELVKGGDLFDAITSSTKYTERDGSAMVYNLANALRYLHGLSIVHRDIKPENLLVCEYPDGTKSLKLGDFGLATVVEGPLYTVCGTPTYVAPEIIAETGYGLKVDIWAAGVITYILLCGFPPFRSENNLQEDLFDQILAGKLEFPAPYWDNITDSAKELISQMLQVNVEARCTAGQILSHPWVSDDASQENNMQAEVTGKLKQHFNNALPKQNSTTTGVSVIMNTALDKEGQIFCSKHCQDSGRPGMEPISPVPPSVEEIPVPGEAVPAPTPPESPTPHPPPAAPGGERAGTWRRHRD
The conditions noted are these: at 0.1 µM.

Test [13] concerns the target T3, Serine/threonine-protein kinase DCLK2 (Homo sapiens). To be noted: at 1 µM.
The target of test [14] is MAP kinase-activated protein kinase 2 (Homo sapiens) (UniProt P49137). To be noted: at 0.1 µM.
Test [15] shares this target. The conditions noted are these: at 1 µM.
Test [16] concerns the target MAP kinase-activated protein kinase 3 (Homo sapiens) (UniProt Q16644). To be noted: at 0.1 µM.
The target is the same in test [17]. The conditions noted are these: at 1 µM.
For test [18], the target named is Serine/threonine-protein kinase MARK1 (Homo sapiens) (UniProt Q9P0L2). To be noted: at 0.1 µM.
The target is the same in test [19]. To be noted: at 1 µM.
Test [20] addresses MAP/microtubule affinity-regulating kinase 3 (Homo sapiens) (UniProt P27448). The conditions noted are these: at 0.1 µM.

Chain of Serine/threonine-protein kinase Chk2 (Homo sapiens) (O96017 whole entry): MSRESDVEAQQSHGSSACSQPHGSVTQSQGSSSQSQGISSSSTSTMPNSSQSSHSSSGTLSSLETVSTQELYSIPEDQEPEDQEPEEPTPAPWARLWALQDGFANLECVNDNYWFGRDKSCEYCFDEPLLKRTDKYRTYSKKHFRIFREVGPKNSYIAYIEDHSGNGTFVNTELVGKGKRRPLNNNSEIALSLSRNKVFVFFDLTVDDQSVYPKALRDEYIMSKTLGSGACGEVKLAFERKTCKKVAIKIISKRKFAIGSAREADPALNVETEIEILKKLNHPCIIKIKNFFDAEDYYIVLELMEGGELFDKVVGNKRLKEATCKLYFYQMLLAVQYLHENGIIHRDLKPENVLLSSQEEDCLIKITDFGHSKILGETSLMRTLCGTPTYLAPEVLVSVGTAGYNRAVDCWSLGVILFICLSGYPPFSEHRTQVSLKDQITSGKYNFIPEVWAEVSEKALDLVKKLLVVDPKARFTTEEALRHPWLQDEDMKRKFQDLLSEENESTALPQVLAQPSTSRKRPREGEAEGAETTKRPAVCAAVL
Chain of MAP kinase-activated protein kinase 2 (Homo sapiens) (P49137 whole entry, looked up): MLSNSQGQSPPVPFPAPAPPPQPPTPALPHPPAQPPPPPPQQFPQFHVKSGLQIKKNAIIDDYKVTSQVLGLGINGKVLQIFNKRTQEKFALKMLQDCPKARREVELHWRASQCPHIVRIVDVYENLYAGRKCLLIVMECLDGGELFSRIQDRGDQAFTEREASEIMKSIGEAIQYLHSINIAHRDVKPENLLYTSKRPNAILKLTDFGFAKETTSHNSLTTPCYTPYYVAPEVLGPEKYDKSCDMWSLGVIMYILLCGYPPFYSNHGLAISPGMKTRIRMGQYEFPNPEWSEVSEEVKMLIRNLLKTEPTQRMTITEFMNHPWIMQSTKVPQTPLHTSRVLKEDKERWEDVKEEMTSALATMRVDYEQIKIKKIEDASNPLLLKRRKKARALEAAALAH
Chain of Calcium/calmodulin-dependent protein kinase type II subunit delta (Homo sapiens) (Q13557 whole entry): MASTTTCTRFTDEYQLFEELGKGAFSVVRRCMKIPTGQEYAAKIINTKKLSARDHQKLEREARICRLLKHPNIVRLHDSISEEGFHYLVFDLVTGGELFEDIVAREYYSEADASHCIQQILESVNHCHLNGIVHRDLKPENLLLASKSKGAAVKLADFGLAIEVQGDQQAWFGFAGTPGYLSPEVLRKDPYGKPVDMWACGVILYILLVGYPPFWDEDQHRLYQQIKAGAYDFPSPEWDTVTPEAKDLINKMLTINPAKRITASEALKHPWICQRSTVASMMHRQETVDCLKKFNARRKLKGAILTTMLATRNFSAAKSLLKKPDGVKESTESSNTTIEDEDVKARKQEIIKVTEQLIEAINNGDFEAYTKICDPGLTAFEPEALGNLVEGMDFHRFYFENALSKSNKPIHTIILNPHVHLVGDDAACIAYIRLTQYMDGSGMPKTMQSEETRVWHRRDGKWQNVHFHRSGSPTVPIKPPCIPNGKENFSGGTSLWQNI
Chain of MAP/microtubule affinity-regulating kinase 3 (Homo sapiens) (P27448 whole entry, looked up): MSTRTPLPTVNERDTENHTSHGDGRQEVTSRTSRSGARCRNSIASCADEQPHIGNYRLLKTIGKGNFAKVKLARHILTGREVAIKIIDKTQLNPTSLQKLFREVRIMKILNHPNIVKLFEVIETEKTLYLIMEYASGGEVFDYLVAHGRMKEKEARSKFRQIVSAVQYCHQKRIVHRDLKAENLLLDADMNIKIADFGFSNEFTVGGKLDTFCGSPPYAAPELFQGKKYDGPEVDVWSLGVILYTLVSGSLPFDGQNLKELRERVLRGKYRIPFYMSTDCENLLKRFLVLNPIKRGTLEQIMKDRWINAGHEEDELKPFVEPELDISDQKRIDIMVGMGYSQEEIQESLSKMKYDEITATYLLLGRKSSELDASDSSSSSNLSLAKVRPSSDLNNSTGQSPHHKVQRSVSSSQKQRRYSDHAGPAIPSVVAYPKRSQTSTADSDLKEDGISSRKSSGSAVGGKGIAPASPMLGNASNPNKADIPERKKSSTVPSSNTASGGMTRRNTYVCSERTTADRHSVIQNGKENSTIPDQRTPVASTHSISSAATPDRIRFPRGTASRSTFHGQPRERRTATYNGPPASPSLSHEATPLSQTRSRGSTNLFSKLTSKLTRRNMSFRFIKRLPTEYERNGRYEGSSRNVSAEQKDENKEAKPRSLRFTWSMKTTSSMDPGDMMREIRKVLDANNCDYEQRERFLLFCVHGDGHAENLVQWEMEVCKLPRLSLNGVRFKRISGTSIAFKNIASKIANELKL
Chain of Serine/threonine-protein kinase MARK1 (Homo sapiens) (Q9P0L2 whole entry, looked up): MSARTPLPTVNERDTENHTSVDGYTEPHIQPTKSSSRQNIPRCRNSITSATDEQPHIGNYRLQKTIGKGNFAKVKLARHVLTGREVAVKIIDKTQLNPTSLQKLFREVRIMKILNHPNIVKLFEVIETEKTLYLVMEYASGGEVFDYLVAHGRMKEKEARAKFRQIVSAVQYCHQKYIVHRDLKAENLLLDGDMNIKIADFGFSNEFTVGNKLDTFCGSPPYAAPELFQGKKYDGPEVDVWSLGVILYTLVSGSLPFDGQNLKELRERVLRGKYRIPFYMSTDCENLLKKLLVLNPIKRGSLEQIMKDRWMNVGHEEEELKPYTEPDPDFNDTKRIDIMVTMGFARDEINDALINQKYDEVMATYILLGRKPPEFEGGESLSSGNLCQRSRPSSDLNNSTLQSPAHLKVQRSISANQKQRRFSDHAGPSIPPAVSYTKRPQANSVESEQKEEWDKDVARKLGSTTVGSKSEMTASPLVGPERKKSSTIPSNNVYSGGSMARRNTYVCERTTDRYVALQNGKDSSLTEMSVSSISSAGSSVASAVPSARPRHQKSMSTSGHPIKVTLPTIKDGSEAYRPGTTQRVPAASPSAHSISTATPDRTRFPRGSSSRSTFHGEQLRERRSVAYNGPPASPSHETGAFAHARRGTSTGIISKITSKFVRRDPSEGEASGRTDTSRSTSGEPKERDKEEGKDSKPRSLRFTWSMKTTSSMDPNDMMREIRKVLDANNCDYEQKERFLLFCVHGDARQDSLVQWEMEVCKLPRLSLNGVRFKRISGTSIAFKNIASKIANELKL
Chain of MAP kinase-activated protein kinase 3 (Homo sapiens) (Q16644 whole entry, looked up): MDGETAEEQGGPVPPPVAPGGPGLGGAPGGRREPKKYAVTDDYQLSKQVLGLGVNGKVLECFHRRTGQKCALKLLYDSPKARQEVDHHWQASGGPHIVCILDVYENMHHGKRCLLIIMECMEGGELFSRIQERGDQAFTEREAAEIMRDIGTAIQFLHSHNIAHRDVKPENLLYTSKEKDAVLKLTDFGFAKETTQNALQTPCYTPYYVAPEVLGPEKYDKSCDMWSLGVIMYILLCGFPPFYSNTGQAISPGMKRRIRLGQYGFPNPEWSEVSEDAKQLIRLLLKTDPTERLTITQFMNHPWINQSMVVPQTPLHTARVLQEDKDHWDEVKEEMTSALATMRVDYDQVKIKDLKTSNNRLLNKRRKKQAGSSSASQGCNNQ
Chain of Death-associated protein kinase 1 (Homo sapiens) (P53355 whole entry, looked up): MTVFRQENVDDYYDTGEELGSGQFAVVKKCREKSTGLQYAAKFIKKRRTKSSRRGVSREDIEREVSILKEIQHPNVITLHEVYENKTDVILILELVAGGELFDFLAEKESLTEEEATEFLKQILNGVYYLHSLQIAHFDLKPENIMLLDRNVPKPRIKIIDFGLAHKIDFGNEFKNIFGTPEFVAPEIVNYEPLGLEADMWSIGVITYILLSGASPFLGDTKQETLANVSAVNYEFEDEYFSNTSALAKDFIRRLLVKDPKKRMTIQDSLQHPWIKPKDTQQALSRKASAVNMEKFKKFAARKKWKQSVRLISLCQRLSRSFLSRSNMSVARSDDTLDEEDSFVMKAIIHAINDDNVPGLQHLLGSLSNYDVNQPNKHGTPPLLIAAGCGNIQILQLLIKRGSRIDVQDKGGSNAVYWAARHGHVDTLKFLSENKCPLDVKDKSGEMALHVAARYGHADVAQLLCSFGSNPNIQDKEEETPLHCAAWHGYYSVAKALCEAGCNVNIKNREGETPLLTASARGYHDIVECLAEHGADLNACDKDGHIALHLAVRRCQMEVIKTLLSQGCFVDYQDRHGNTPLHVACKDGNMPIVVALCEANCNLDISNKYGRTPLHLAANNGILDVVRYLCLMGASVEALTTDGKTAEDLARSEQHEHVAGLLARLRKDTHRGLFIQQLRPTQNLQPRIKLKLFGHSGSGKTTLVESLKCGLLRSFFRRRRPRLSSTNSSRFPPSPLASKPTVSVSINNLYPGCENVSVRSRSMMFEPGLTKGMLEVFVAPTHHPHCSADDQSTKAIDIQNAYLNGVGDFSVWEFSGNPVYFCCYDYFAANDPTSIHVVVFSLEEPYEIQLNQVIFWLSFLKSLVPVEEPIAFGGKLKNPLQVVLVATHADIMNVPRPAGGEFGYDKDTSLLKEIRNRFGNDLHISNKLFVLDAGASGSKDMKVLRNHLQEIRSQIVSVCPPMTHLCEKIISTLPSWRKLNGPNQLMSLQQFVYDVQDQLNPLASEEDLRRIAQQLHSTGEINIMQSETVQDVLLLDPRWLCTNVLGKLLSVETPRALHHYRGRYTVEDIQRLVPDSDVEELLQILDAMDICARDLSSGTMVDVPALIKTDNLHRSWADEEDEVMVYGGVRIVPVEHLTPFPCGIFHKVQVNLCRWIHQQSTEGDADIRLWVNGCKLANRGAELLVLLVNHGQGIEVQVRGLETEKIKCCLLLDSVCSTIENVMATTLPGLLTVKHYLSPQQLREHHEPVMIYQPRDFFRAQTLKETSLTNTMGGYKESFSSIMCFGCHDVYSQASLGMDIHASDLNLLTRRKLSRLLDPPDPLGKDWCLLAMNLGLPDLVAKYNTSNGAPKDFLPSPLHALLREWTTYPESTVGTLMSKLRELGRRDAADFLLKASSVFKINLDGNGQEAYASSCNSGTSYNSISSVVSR

With `CS(=O)(=O)CCNCc1coc(-c2ccc3ncnc(Nc4ccc(OCc5ccccc5)cc4)c3c2)c1`, the inhibition in [1] came to 6.16%; in [2] it was 2.95%; in test [3], 3.61%; in test [4] it was 2.14%; in test [5], 3.11%; in test [6] it was 1.85%. The inhibition in test [7] was 3.43%; in test [8], 5.28%; in test [9], 28.8%; in test [10], 2.7%; in test [11], 1.73%; in test [12] it was -0.36%. Also, the inhibition stood at 0.64% in test [13]; 1.33% in [14]; 1.98% in test [15]; 2.6% in test [16]; 1.32% in test [17]; 2.05% in test [18]. The inhibition was 1.62% in test [19] and 1.54% in test [20].
`Cc1cccc(Nc2ncc(-c3ccccc3)o2)c1`: the inhibition in test [1] amounted to 7.1%; in test [2], 4.42%; in test [3], 6.85%; in test [4], 1.87%; in test [5], 4.2%; in [6], 4.59%. The inhibition was 6.26% in [7]; 3.02% in test [8]; 6.44% in test [9]; 5.26% in test [10]; 3.39% in test [11]; -0.51% in test [12]. The inhibition was determined as 1.2% in test [13]; 1.15% in test [14]; 3.82% in test [15]; 3.13% in test [16]; 4.32% in [17]; 2.41% in test [18]. Moreover, the figures for the inhibition in test [19] and in test [20] were 8.07% and 3.98%, respectively.
`CCOc1ccc2c(-c3ccnc(Nc4cccc(C(F)(F)F)c4)n3)cnn2n1`: the inhibition in test [1] is -2.29%; in test [2], 2.41%; in test [3], 0.44%; in [4] it was 1.94%; in test [5], -1%; in test [6], 3.49%. Also, the inhibition in test [7] stood at 3.51%; in test [8] it was 1.55%; in [9] it was 1.92%; in test [10], 3.1%; in [11], 1.54%; in test [12], 1.21%. Moreover, the inhibition in test [13] is 3.6%; in test [14] it was 0.79%; in [15], -0.24%; in test [16], 2.73%; in test [17], 1.86%; in test [18], 2.43%. Also, the inhibition was 3.98% in test [19] and 1.6% in test [20].
Turning to `COc1cc(N2CCN(C(C)C)CC2)ccc1Nc1nc(Nc2ccc(F)cc2C(N)=O)c2cc[nH]c2n1`, the inhibition came to 53.3% in test [1]; 29% in test [2]; 75.1% in test [3]; 4.5% in test [4]; 29.3% in test [5]; 3.09% in test [6]. The inhibition in [7] is 27.8%; in test [8], 49.6%; in test [9] it was 79.1%; in test [10], 5.07%; in test [11] it was 46%; in test [12], -0.62%. The inhibition in test [13] was found to be 8.47%; in test [14], 0.94%; in test [15] it was 5.03%; in test [16], 3.04%; in [17] it was 7.11%; in test [18] it was 7.7%. Also, the inhibition in [19] came to 47.7%; in test [20], 12.3%.
Turning to `COc1cc2c(cc1Nc1nc(Nc3ccsc3C(N)=O)c3cc[nH]c3n1)N(C(=O)CN(C)C)CCC2(C)C`, the inhibition was 10.5% in [1]; 7.45% in test [2]; 25.7% in test [3]; 3.29% in test [4]; 19.9% in [5]; -0.75% in test [6]. Also, the inhibition in test [7] is -2.52%; in test [8] it was 0.76%; in test [9], 21.1%; in [10] it was -1.5%; in test [11], 5.25%; in test [12], 1.46%. Also, the inhibition is 5.94% in test [13]; -0.48% in [14]; -0.86% in test [15]; -0.72% in test [16]; -0.02% in test [17]; 6.98% in test [18]. In addition, the inhibition is 11.9% in test [19] and 5.88% in [20].
For the molecule `CNC(=O)c1cncc(/C=C/c2ccccc2Cl)c1`, the inhibition is 1.63% in test [1]; -0.13% in test [2]; -0.98% in [3]; -3.66% in test [4]; -4.17% in test [5]; 1.43% in test [6]. For the same molecule, the inhibition in test [7] is 3.35%; in test [8] it was -0.6%; in test [9] it was 1.77%; in test [10], 2.15%; in test [11] it was 1.77%; in test [12], 0.59%. Moreover, the inhibition in test [13] is -3.35%; in test [14], 0.55%; in test [15] it was 1.05%; in test [16], 0.66%; in [17] it was -0.89%; in [18], 1.46%. For the same molecule, the inhibition is 5.24% in test [19] and 1.01% in test [20].
